# LGR2 inh: inhibitors of bursicon-induced LGR2 CRE-luciferase signal, primary screen, cell-based, HEK293, CRE-luciferase reporter, bursicon stimulation | Drosophila bursicon receptor LGR2 (rickets) | bursicon-stimulated, 4 h | 380,000 compounds, 0.35% hits | inhibition, % at 9.99 µM;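 active = drop in luminescence signal, shown as inhibition above about 50% in the replicate tests, limit read from the data, passing the limit was not always enough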;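 also: agonist challenge used bursicon conditioned medium at about half maximal strength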
# aDG glyco act: activators of alpha-DG glycosylation, primary screen, uHTS, Pro5-aDG cells, AlphaScreen; alpha-DG glycosylation AlphaScreen (IIH6); 0% Pro5, 100% B10-LARGE cell signal; activation, % at 10 µM; 360,000 compounds, 0.22% hits;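 active = activation of at least 8% versus controls, or a plate z-score of at least 8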;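 also: Pro5 are CHO cells carrying HIG-tagged alpha-DG that lacks glycosylation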
# TROY signal inh: inhibitors of TROY-driven NF-kB signaling, primary screen, Q293 LMP1-TROYcd cells, NF-kB luciferase, uHTS; Q293 LMP1-TROYcd NF-kB luciferase reporter, 4 h; inhibition, % at 10 µM; 360,000 compounds, 0.98% hits;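 active = compounds whose plate-normalised and pattern-corrected inhibition of the luciferase reporter signal at the single screening dose is 50% or more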
# LMP1 NFkB inh: EBV LMP1-driven NF-kappaB luciferase reporter inhibitors, primary screen, cell-based, luminescence, single point; LMP1-induced NF-kappaB luciferase reporter cells; inhibition, % at 12.5 µM; 350,000 compounds, 0.69% hits; in the data active = inhibition above about 41%;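 also: 0% = neutral control wells and 100% = reference inhibitor control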
# HSP90 refold inh: HSP90 inhibitors, primary screen, cell lysate, luminescence | Heat shock protein HSP 90 (rabbit reticulocyte lysate; luciferase refolding) | Rabbit reticulocyte lysate, luciferase refolding luminescence, 3 h | inhibition, % at 5.6 µM | 290,000 compounds, 0.91% hits;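 active = inhibition above the screen-wide mean plus 3 SD, computed separately per campaign, cut at about 16% in these data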;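 also: 0% = DMSO wells and 100% = 60 µM geldanamycin wells; inhibitors lower the luminescence because luciferase stays unfolded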
# TWEAK-Fn14 inh: inhibitors of TWEAK-Fn14 signaling, primary screen, luciferase reporter cells, uHTS | TWEAK-stimulated Fn14 reporter cells, luciferase luminescence, 8 h | inhibition, % at 10 µM | 360,000 compounds, 2% hits; in the data active = inhibition above about 50%
# Numbers without * were called inactive; u = inconclusive; x = no result given; ! = a repeat was not active. A selection: hits, their analogues and other compounds. The true share with any hit is near 2.6%.
SMILES,LGR2 inh,aDG glyco act,TROY signal inh,LMP1 NFkB inh,HSP90 refold inh,TWEAK-Fn14 inh
O=C(Nc1cccc(-c2csc(Nc3ccc(Cl)cc3)n2)c1)c1cc([N+](=O)[O-])cc(C(F)(F)F)c1,4.2,2.6,3.4,-19.2,x,50.7*
O=C(NCC1CCOCC1)c1ccc(OC2CCN(Cc3ccccn3)CC2)cc1,3.1,-0.3,2.3,57.6*,-2.8,1.8
COCC#Cc1ccc([C@@H]2[C@H]3CN(C(=O)C4CCC4)CC(=O)N3[C@H]2CO)cc1,-4.1,x,x,x,x,x
O=c1c2sc(-c3ccccc3)cc2nc2n1CCCCC2,x,0.1,-34.2,-17.2,3.0,26.6
C[C@H]1CN([C@@H](C)CO)C(=O)c2cccc(NC(=O)C3CCOCC3)c2O[C@@H]1CN(C)Cc1ccc2c(c1)OCO2,-8.6,x,x,x,x,x
O=C(CCl)Nc1ccc(-c2ccccc2)cc1,x,1.1,-41.8,10.7,3.5,32.1
CN(C)CC(=O)Nc1ccc2c(c1)[C@H]1C[C@@H](CC(=O)NCc3cccc(F)c3)O[C@@H](CO)[C@H]1O2,-4.3,x,x,x,x,x
Cc1cc(C(=O)COc2cccnc2[N+](=O)[O-])c(C)n1-c1ccccc1,-18.6,0.1,-12.5,u,2.4,90.4*
CCC(C)Sc1cccc(-c2nc3cc(C)ccn3c2NC2CCCCC2)c1 (stereo not drawn),5.3,14.7*!,-89.1,-5.6,x,-24.4
C=C(NC(=O)C(=C)NC(=O)c1csc(C2=NC3c4csc(n4)C4NC(=O)c5csc(n5)C(C(C)(O)C(C)O)NC(=O)C5CSC(=N5)/C(=C/C)NC(=O)C(C(C)O)NC(=O)c5csc(n5)C3(CC2)NC(=O)C(C)NC(=O)C(=C)NC(=O)C(=C)NC(=O)C(C(C)C)NC2C=Cc3c(C(C)O)cc(nc3C2O)C(=O)OC4C)n1)C(N)=O (stereo not drawn),-6.9,-0.2,-9.1,64.8*,x,5.8
O=C(Nc1nc2ccccc2s1)c1ccc2sc([C@H]3C[C@H](O)[C@@H](CO)O3)nc2c1,98.4*,-0.3,44.9,x,x,64.1*
Cc1ccc(C)c(N2CCN(S(=O)(=O)c3ccc4c(c3)CCN4C(=O)CCC(=O)O)CC2)c1,25.1,-0.1,0.3,85.5*,-0.8,-10.5
C#CCOCCOCCOCCNc1nc(N2CCN(C(=O)CCCCCCCCCCNC(=O)Cn3cc(CCCCCN)nn3)CC2)nc(N2CCN(C(=O)CCCCCCCCCCNC(=O)[C@@H]([C@H](C)O)n3cc(C)nn3)CC2)n1,x,0.0,0.6,2.3,x,-4.2
Cc1ccc(S(=O)(=O)N[C@@H]2C=C[C@H](CC(=O)NCc3ccncn3)O[C@@H]2CO)cc1,-3.1,x,x,x,x,x
CCC(=O)N1C[C@@H](C)[C@@H](OC)CN(C)C(=O)c2cc(NC(=O)C3CCOCC3)ccc2OC[C@@H]1C,2.1,x,x,x,x,x
O=C(OCn1ncc(Cl)c(Cl)c1=O)c1ccc(F)cc1,x,x,x,x,-3.6,x
O=c1cc(CN2CCN(c3ccccc3)CC2)nc2scc(-c3ccccc3)n12,15.1,-0.1,58.1*,-3.5,-0.2,41.9
C[C@H]1CCCCO[C@@H](CN(C)Cc2ccccc2)[C@@H](C)CN([C@@H](C)CO)C(=O)c2cc(NS(=O)(=O)c3ccc(F)cc3)ccc2O1,0.5,x,x,x,x,x
O=C(/C=C/c1cccs1)NC(=S)Nc1ccc(S(=O)(=O)Nc2ccccc2C(F)(F)F)cc1,10.8,-0.1,52.2*,4.0,-3.3,9.2
Oc1ccc(/C=N/NC(=S)Nc2cccnc2)c(O)c1O,3.8,0.1,-17.0,-3.5,4.0,50.3*
COc1ccc(-c2coc3c(C(=O)Nc4ccc(OC)nc4)cccc23)c(C)c1,-10.1,-0.2,24.7,x,x,45.4
COc1ccc(CNc2nn3c(-c4cccc(C(=O)N(C)C)c4)cnc3s2)cc1,-2.5,0.2,50.1*,x,x,81.1*
O=C(CCCn1c(=S)[nH]c2ccccc2c1=O)N1CCN(c2cccc(Cl)c2)CC1,x,0.2,52.3*,11.3,-2.7,51.5*
O=C(Nc1ccc(S(=O)(=O)NC2=NCCCCC2)cc1)c1ccc([N+](=O)[O-])s1,16.3,8.4*,12.2,3.1,x,-2.1
Cc1cccc(-c2ccc(C3[C@H]4CNC[C@@H]3N4CC3CCOCC3)cc2)c1 (stereo partly drawn),-1.4,x,x,x,x,x
COc1ccc(S(=O)(=O)Nc2cc(SCC(=O)O)c(O)c3ccccc23)cc1,-13.6,5.0*,50.9*,-8.9,7.4,92.8*
CCCOc1ccc(F)cc1-c1cc(C(=O)Nc2ccc(C)c(NS(C)(=O)=O)c2)[nH]n1,5.3,-0.2,41.1,x,x,59.2*

# Screens deposited in PubChem BioAssay by several laboratories.
